Measured values reported in PubChem BioAssay (NCI).
“And” between values parts separate entries of the source, which are not always exact repeats. Equal values may be shown once. Compounds without any hit were thinned out: in the full panel of roughly 83,000, 20% have a hit.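 The test compound was applied at a single concentration to cells in 96-well plates for 48 hours, and percent growth was recorded.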 Unmarked numbers belong to inactive results. The source made the active and inactive calls. The calls were made as follows: active = growth percent below 10; inactive = the rest.

What follows are molecules tested on SNB-75 CNS (assay: NCI-60 one-dose screen, 48 h (100 = growth as untreated, 0 = no growth, -100 = all killed)). Details: 10 µM unless noted.

SMILES	growth
COc1ccc(-c2[nH]c3ccccc3c2-c2ccc(OC)cc2)cc1	31.5%
COc1ccc(/C=N\Nc2nc(SCC(C)C)nc(-c3ccc(OC)cc3)c2C#N)cc1	-23.3% (active)
CN(C)C(=O)c1cc2cnc(Nc3ccc(-c4csc5c(=S)cc(N6CCOCC6)oc45)cc3)nc2n1C1CCCC1	-37.4% (active)
O=C(Nc1ccc2ncsc2c1)c1csc(Nc2ccc3[nH]ncc3c2)n1	21.6%
NS(=O)(=O)c1ccc(C(=O)N=Nc2c(O)[nH]c3c(F)cccc23)cc1	97.7%
C/C=C(\C)C(=O)N[C@H]1CC[C@]2(C)C3CC[C@@]4(C)C(CC[C@@H]4C(C)N(C)C)C3CCC2[C@H]1OC(C)=O (stereo not given in full)	-50% (active)
CC(=O)N1N=C(c2ccc(Nc3nc(Nc4ccc(F)cc4)nc(Nc4ccc(Cl)cc4)n3)cc2)CC1c1ccc(N(C)C)cc1 (stereo not given)	40.3%
ON=C1CCCCCCCC1	101% and 80.7%
Cc1ccc(NC(=O)c2sc3nc(C)c(C(=O)c4ccccc4)cc3c2N)cc1	70.7%
O=C(/C=C/c1ccc([N+](=O)[O-])cc1)c1ccccc1	83.4%
COc1cc(CO)cc2cc3ccccc3nc12	74.7%
O=C(Cc1ccc(F)cc1)c1ccccc1	100%
COc1cc(-c2[nH]ncc2Nc2ccc(Cl)cc2)cc(OC)c1OC	59.8%
CC1(Cc2ccccc2)CC2=C(C(=O)O1)C(c1ccccc1)NC(=O)N2 (stereo not given)	79.3%
C=CCN1C=CC(=O)[C@H](O[Si](C)(C)C(C)(C)C)[C@@H]1/C=C/c1ccccc1	-87.9% [100 µM] (active)
Cc1ccc(-c2nc3nc(-c4ccc(Cl)cc4)nc(N4CCCNCC4)c3o2)cc1	-10.4% (active)
CC1=C2[C@@H](CC1)[C@]1(C)O[C@@](C3CC3)(C[C@H]1OC(=O)CO)[C@H]2OC(=O)/C=C/c1ccccc1	88.2%
CCN1CCN(C(=O)[C@]23CC[C@@H](C)[C@H](C)[C@@H]2C2=CC[C@@H]4[C@@]5(C)CCC(=O)C(C)(C)[C@@H]5CC[C@@]4(C)[C@]2(C)CC3)CC1	-3.49% (active)
CCCO/N=C/c1ccccn1	85.2% and 85.5%
CN(C)CCN1C(=O)c2c(c3c4ccccc4n4c3c3c2c2ccccc2n3C2CC(O)C(O)C4(C)O2)C1=O (stereo not given)	23.3%
CCOC(=O)c1c(-c2ccc(C)cc2)c(C#N)c(=O)n(-c2cccc(C(F)(F)F)c2)c1N	76.3%
CCCCCCCCCCCCCCCC(=O)O[C@@H]1[C@@H](O)[C@@H](O)C([C@H](NC(=O)[C@@H]2C[C@@H](CCC)CN2C)[C@H](C)Cl)O[C@@H]1SC (stereo not given in full)	96.2%
O=C1/C(=C/c2cn(-c3ccccc3)nc2-c2ccccc2)SC(=S)N1c1ccc(Cl)cc1	90.4%
CN(C)CCCn1c2c(c3ccc(N4CCNCC4)cc3c1=O)C(=O)c1ccccc1-2	22.3%
CCOc1ccccc1NC(=O)c1cc2ccccc2cc1O	87.7%
COc1ccc(C/C(C)=C(/c2ccc(OCCN3CCCCCC3)cc2)c2ccc(OC(=O)c3ccccc3)cc2)cc1	110%

What follows are molecules tested on SNB-19 CNS in the same assay as above. Details: 10 µM unless noted.

SMILES	growth
COc1ccc(C(=O)c2ccc(OC)c(OC)c2OC)cc1	43.6% and 41.7%
O=C1/C(=C/c2ccccc2)CN(C(=O)C(Cl)Cl)C/C1=C\c1ccccc1	-35.8% (active)
C=C(C)[C@@H]1CC[C@]2(C(=O)O)CC[C@]3(C)[C@H](CC[C@@H]4[C@@]5(C)CCC(N)C(C)(C)[C@@H]5CC[C@]43C)[C@@H]12 (stereo not given in full)	28.1%
N#C/C(=C\c1ccc(Br)cc1)n1nnc2c(F)cccc21	15%
COC1=CC(=O)C(OC)=C(O)C1=O	101%
CC(C)(C)c1cc(NC(=O)Nc2ccc(-c3cn4c(n3)sc3cc(OCCN5CCOCC5)ccc34)cc2)no1	37.4% and 11.4%
COc1cccc(C2C(C#N)=C(N)Oc3cc(OCCCCCC[P+](c4ccccc4)(c4ccccc4)c4ccccc4)ccc32)c1 (stereo not given)	-65.8% (active)
COc1ccc(-c2ccccc2)cc1-c1c(Nc2cc(Cl)cc(Cl)c2O)c(=O)c1=O	10.9%
Cc1ccc(S(=O)(=O)Nc2cc(Sc3ccccc3)c(O)c3ccccc23)cc1	105%
COC(=O)c1[nH]nc(OC)c1C1(C(C#N)c2nc3ccccc3s2)CCCc2ccccc21 (stereo not given)	96.7%
COc1ccc(-c2cc(-c3cccc(Cl)c3)c(C#N)c(=O)[nH]2)c(OC)c1	94.2%
Cc1nc(-n2[nH]c(=O)ccc2=O)sc1N=Nc1ccccc1	99.3%
COc1ccc(-c2csc(NC(=O)CN3CCN(CCO)CC3)n2)cc1NS(=O)(=O)c1cccc2c(N(C)C)cccc12	74.3%
COc1ccc(-c2[nH]c3ccccc3c2-c2ccc(OC)cc2)cc1	53.6%
COc1ccc(/C=N\Nc2nc(SCC(C)C)nc(-c3ccc(OC)cc3)c2C#N)cc1	31%
CN(C)C(=O)c1cc2cnc(Nc3ccc(-c4csc5c(=S)cc(N6CCOCC6)oc45)cc3)nc2n1C1CCCC1	10.6%
O=C(Nc1ccc2ncsc2c1)c1csc(Nc2ccc3[nH]ncc3c2)n1	41.2%
NS(=O)(=O)c1ccc(C(=O)N=Nc2c(O)[nH]c3c(F)cccc23)cc1	97.4%
C/C=C(\C)C(=O)N[C@H]1CC[C@]2(C)C3CC[C@@]4(C)C(CC[C@@H]4C(C)N(C)C)C3CCC2[C@H]1OC(C)=O (stereo not given in full)	-58.7% (active)
CC(=O)N1N=C(c2ccc(Nc3nc(Nc4ccc(F)cc4)nc(Nc4ccc(Cl)cc4)n3)cc2)CC1c1ccc(N(C)C)cc1 (stereo not given)	59.2%

SMILES	growth
ON=C1CCCCCCCC1	106% and 104%
Cc1ccc(NC(=O)c2sc3nc(C)c(C(=O)c4ccccc4)cc3c2N)cc1	83.3%
O=C(/C=C/c1ccc([N+](=O)[O-])cc1)c1ccccc1	98.5%
COc1cc(CO)cc2cc3ccccc3nc12	97.1%
O=C(Cc1ccc(F)cc1)c1ccccc1	109%
COc1cc(-c2[nH]ncc2Nc2ccc(Cl)cc2)cc(OC)c1OC	74.2%
CC1(Cc2ccccc2)CC2=C(C(=O)O1)C(c1ccccc1)NC(=O)N2 (stereo not given)	89.4%
C=CCN1C=CC(=O)[C@H](O[Si](C)(C)C(C)(C)C)[C@@H]1/C=C/c1ccccc1	-92% [100 µM] (active)
Cc1ccc(-c2nc3nc(-c4ccc(Cl)cc4)nc(N4CCCNCC4)c3o2)cc1	-89.7% (active)
CC1=C2[C@@H](CC1)[C@]1(C)O[C@@](C3CC3)(C[C@H]1OC(=O)CO)[C@H]2OC(=O)/C=C/c1ccccc1	90%
CCN1CCN(C(=O)[C@]23CC[C@@H](C)[C@H](C)[C@@H]2C2=CC[C@@H]4[C@@]5(C)CCC(=O)C(C)(C)[C@@H]5CC[C@@]4(C)[C@]2(C)CC3)CC1	20.9%
CCCO/N=C/c1ccccn1	97.8% and 105%
CN(C)CCN1C(=O)c2c(c3c4ccccc4n4c3c3c2c2ccccc2n3C2CC(O)C(O)C4(C)O2)C1=O (stereo not given)	17.1%
CCOC(=O)c1c(-c2ccc(C)cc2)c(C#N)c(=O)n(-c2cccc(C(F)(F)F)c2)c1N	88.8%
CCCCCCCCCCCCCCCC(=O)O[C@@H]1[C@@H](O)[C@@H](O)C([C@H](NC(=O)[C@@H]2C[C@@H](CCC)CN2C)[C@H](C)Cl)O[C@@H]1SC (stereo not given in full)	101%
O=C1/C(=C/c2cn(-c3ccccc3)nc2-c2ccccc2)SC(=S)N1c1ccc(Cl)cc1	71.9%
CN(C)CCCn1c2c(c3ccc(N4CCNCC4)cc3c1=O)C(=O)c1ccccc1-2	-13.9% (active)
CCOc1ccccc1NC(=O)c1cc2ccccc2cc1O	52.9%
COc1ccc(C/C(C)=C(/c2ccc(OCCN3CCCCCC3)cc2)c2ccc(OC(=O)c3ccccc3)cc2)cc1	102%
